Laboratory results published in PubChem BioAssay AID504467 (National Center for Advancing Translational Sciences (NCATS), 2011).
The campaign covered roughly 330,000 compounds. About 7,700 (2.3%) were called active. A call without a number means that no potency is given here. Another 26% or so got no clear call; they are omitted. Calls come from the whole dose curve; as a rule, active = well fitted inhibition curve with a large enough effect; inconclusive = small, poorly fitted or top-dose-only effect, or effect the other way; inactive = flat fitted curve, though single readings scatter. This excerpt belongs to a sample that is enriched for actives.

Experiment: qHTS screen for small molecules that inhibit ELG1-dependent DNA repair in human embryonic kidney (HEK293T) cells expressing luciferase-tagged ELG1; note: nearly all actives have a fitted effect of over 55% in size
Conditions: HEK293T ELG1-luciferase reporter, luminescence, 16 h, DNA damage induced by 5-fluorouridine; series mostly up to 46.1 µM
How it was run: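 In this reporter screen, reduction of luminescence relative to DMSO vehicle indicated activity. Compounds and 5-fluorouridine were added together to 2,000 cells per well, incubated for 16 hr at 37 °C, then developed with ONE-Glo.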
Potency is the fitted concentration of half-maximal effect.

Row | SMILES | Potency
1 | Cc1cc(N2CCCC2)ccc1NC(=O)COc1ccc(Cl)cc1 | inactive
2 | Cc1ccc2c(c1)C(c1ccccc1)N(C(=O)c1ccc(F)cc1)CC(=O)N2 (centres undefined) | inactive
3 | Cc1ccc(C)c(OCCC(=O)Nc2cccc(S(=O)(=O)N3CCCC3)c2)c1 | inactive
4 | Cc1ccc(NC(=S)NCCN2CCOCC2)cc1 | inactive
5 | COc1cc(CNCc2ccc3c(c2)OCO3)c([N+](=O)[O-])cc1OC | inactive
6 | CCOc1ccc(-n2c(O)c(/C=N/Nc3nnc(C)c(=O)[nH]3)c3ccccc3c2=O)cc1 | inactive
7 | C=C1CCC(N(O)c2cc(C)on2)C(=C)CCC2C1CC2(C)C (centres undefined) | inactive
8 | COc1cccc(C(=O)Nc2ccc(N3CCN(C(=O)c4ccco4)CC3)cc2)c1 | 13 µM (active)
9 | O=C(COC(=O)c1ccccn1)NNC(=O)c1ccc(Br)cc1 | inactive
10 | COc1ccc2c(CC(=O)NNC(=O)c3ccccc3F)coc2c1 | inactive
11 | CCN(C(=O)COC(=O)c1c(NC(C)=O)sc(C)c1C)C1CCS(=O)(=O)C1 (centres undefined) | inactive
12 | COC(=O)c1ccc(CN2C(=O)NC(c3ccccc3)(c3ccccc3)C2=O)o1 | inactive
13 | CCn1cc(C(=O)N/N=C(/C)c2ccc(F)cc2)c(=O)c2cc(F)c(N3CCCC3)cc21 | inactive
14 | O=C1C=C(c2cc(C(F)(F)F)cc(C(F)(F)F)c2)C[C@@H](c2ccc3c(c2)OCO3)C1 | inactive
15 | COCCNc1cc(-c2ccccc2)nc2cc(-c3cccc(F)c3)nn12 | 18.3 µM (active)
16 | O=C(/C=C\c1cn(-c2ccccc2)nc1-c1cccs1)N1CCOCC1 | 16.4 µM (active)
17 | COc1ccc(/C=C/C(=O)OCC(=O)NC2CCCCCC2)cc1OC | inactive
18 | COC(=O)[C@]1(CC(C)C)N[C@H](c2ccc(SC3CCCCC3)cc2)[C@@H]2C(=O)N(C)C(=O)[C@@H]21 | inactive
19 | Cc1ccc(CN2CC(C(=O)NNC(=O)Cn3ccc(C(F)(F)F)n3)CC2=O)cc1 (centres undefined) | inactive
20 | C/C(N)=C(/C#N)C(=O)COC(=O)c1cc(-c2cccc(Br)c2)nc2ccccc12 | 11.6 µM (active)
21 | CC(=O)c1c(C)oc2ccc(NS(=O)(=O)c3ccc(C(=O)O)cc3)cc12 | inactive
22 | COc1cc(OC)cc(C(=O)N[C@H](C(=O)NNC(=O)c2ccc(Br)cc2)C(C)C)c1 | inactive
23 | Cc1cc(NC(=O)C(C)SCC(=O)Nc2ccccc2N2CCCCC2)no1 (centres undefined) | inactive
24 | OCCCNc1nccc(-c2cc(Nc3cccc(Cl)c3)ncn2)n1 | 0.92 µM (active)
25 | Cc1ccc(C)c(OCC(=O)N2CCN(C(=O)c3ccco3)CC2)c1 | inactive

Row | SMILES | Potency
26 | CCOc1ccc(CN2CCCN(C)CC2)cc1 | inactive
27 | COc1ccc(S(=O)(=O)N2CCCCC2)cc1NC(=O)C1CC(=O)N(c2ccc3c(c2)OCCO3)C1 (centres undefined) | inactive
28 | COc1ccccc1C(CNC(=O)c1cccc(S(=O)(=O)Nc2ccc(F)cc2)c1)N(C)C (centres undefined) | inactive
29 | CSc1nc(-c2ccccc2)nc(C(Cl)Cl)n1 | 20.6 µM (active)
30 | COc1ccc(C=C(C#N)C#N)c(CSc2ccccn2)c1 | inactive
31 | CC(C)(C)c1ccc(C(=O)N2CCN(CCNC(=O)C(=O)Nc3ccc(F)cc3)CC2)cc1 | inactive
32 | CC(=O)N1c2ccc(S(=O)(=O)N3CCC(C(=O)N4CCN(c5ccccc5)CC4)CC3)cc2CC1C (centres undefined) | inactive
33 | O=C(CNCc1cccs1)Nc1cc(S(=O)(=O)N2CCCC2)ccc1Cl | 16.4 µM (active)
34 | OC(COc1ccccc1)Cn1cc(Br)cn1 (centres undefined) | inactive
35 | Cc1cccc(NC(=O)CSc2nc3[nH]ncc3c(=O)[nH]2)c1 | inactive
36 | O=C(Nc1cccc(C(=O)NC2CC2)c1)c1ccc(F)c(S(=O)(=O)N2CCOCC2)c1 | inactive
37 | CCN(CC)c1ccc(NC(=O)C2CCC(CNc3c(N4CCCC4)c(=O)c3=O)CC2)c(C)c1 (centres undefined) | inactive
38 | CCC(=O)Nc1ccc(C(=O)Nc2ccc3c(c2)C(=O)N(CC2CCCO2)C3=O)cc1 (centres undefined) | inactive
39 | CC(C)(C)n1nnnc1C(c1ccc(F)cc1)N1CCN(Cc2ccc3c(c2)OCO3)CC1 (centres undefined) | inactive
40 | COc1ccc(-c2c(C)cc3oc(=O)cc(-c4ccccc4)c3c2C)cc1C=O | 25.9 µM (active)
41 | c1ccc(-n2nnnc2NC2CCCCCC2)cc1 | inactive
42 | NS(=O)(=O)c1cccc(NC(=O)CSc2nc3ccccc3n2-c2ccccc2)c1 | 9.2 µM (active)
43 | CCOc1ccc(NS(=O)(=O)c2ccc(C(=O)NC3CCN(Cc4ccccc4)CC3)cc2)cc1 | inactive
44 | Cc1ccc(S(=O)(=O)Nc2ccc(F)c(S(=O)(=O)N3CCOCC3)c2)cc1 | inactive
45 | Cc1nc(NC(=O)c2cccc(Cl)c2)sc1-c1csc(Nc2cccc(Cl)c2)n1 | inactive
46 | COc1ccc(N2CCN(c3ccc([N+](=O)[O-])cc3Cl)CC2)cc1 | inactive
47 | O=C(COC(=O)c1cccc(Cl)c1)NC(=O)NCc1ccccc1 | inactive
48 | N#C/C(=C\c1cccnc1)C(=O)Nc1ccc(SC(F)F)cc1 | inactive
49 | CCN(CC)S(=O)(=O)c1ccc(N(C)Cc2cccc(OC)c2OC)nc1 | 13 µM (active)
50 | COc1ccc(N2CCN(C3CCCCC3NS(=O)(=O)c3ccccc3)CC2)cc1 (centres undefined) | inactive

Row | SMILES | Potency
51 | Cc1nn(-c2ccccc2)c(C)c1/C=N/NC(=O)CSc1nc2ccccc2c(=O)n1-c1ccccc1 | 16.4 µM (active)
52 | CC1Oc2ccccc2N(Cc2cccnc2)C1=O (centres undefined) | inactive
53 | CC(=O)Nc1nc(C)c(-c2csc(Nc3ccc(S(N)(=O)=O)cc3)n2)s1 | inactive
54 | Cc1cc(C)c(NC(=O)CS(=O)CC(=O)Nc2cccnc2)c(C)c1 (centres undefined) | inactive
55 | CCc1nnc(NC(=O)C2CCN(C(=O)c3ccccc3C)CC2)s1 | inactive
56 | CN(C)/N=C/c1cn(-c2ccccc2)nc1-c1cccnc1 | inactive
57 | O=C(c1cc2ccccc2o1)N1CCN(S(=O)(=O)c2ccc(Cl)s2)CC1 | 16.4 µM (active)
58 | CC(=O)N1CCSc2ccc(S(=O)(=O)N3CCC(C)CC3)cc21 | inactive
59 | COc1ccc(S(=O)(=O)N2CCN(CC(=O)N3CCOCC3)CC2)cc1OC | inactive
60 | Cc1cc(C)cc(NC(=O)C(c2ccccc2)N2CCN(CC(=O)N3CCCC3)CC2)c1 (centres undefined) | inactive
61 | COc1ccc(C(=O)OCC(=O)c2ccc(C)c(S(=O)(=O)N3CCOCC3)c2)cc1OC | 10.3 µM (active)
62 | CC1=C(C(N)=O)C(c2ccc(Br)cc2)n2ncnc2N1 (centres undefined) | inactive
63 | COC(=O)CNC(=O)c1cc(-c2ccncc2)nc2ccccc12 | inactive
64 | Cc1nc2ccccc2c(C)c1C(=O)c1ccc(F)cc1 | 14.6 µM (active)
65 | CC[C@]12c3[nH]c4ccc(Cl)cc4c3CCN1C(=O)[C@@H](CC(=O)NCCCOC)C[C@@H]2C(=O)N1CCN(C(=O)c2ccco2)CC1 | inactive
66 | O=[N+]([O-])c1cc(Br)c(O)c(/C=N/Nc2nc3ccccc3s2)c1 | 4.11 µM (active)
67 | O=C(N[C@@H]1C/C=C\C[C@@H](CC(=O)N(CCO)Cc2ccccc2)C(=O)N[C@H](Cc2ccccc2)COC1=O)OCC1c2ccccc2-c2ccccc21 | inactive
68 | O=C(O)c1ccccc1-c1ccccc1C(=O)Nc1cccc2ccccc12 | inactive
69 | COc1ccc(CCNC(=O)CSc2nc3[nH]ncc3c(=O)n2-c2cccc(C(F)(F)F)c2)cc1OC | inactive
70 | Cc1ccc(-c2ccc(=O)n(Cc3ccc(F)cc3Cl)n2)cc1 | inactive
71 | COc1cc(/C=C/C(=O)OCC(=O)c2ccccc2)cc(OC)c1OC | inactive
72 | C=CCSc1nnc(N2C(=O)C(O)=C(C(=O)c3ccco3)C2c2ccc(F)cc2)s1 (centres undefined) | inactive
73 | COc1ccccc1N1CCN(C(=O)Cn2nnc(-c3cccs3)n2)CC1 | inactive
74 | Cc1ccc(CNC(=O)Cn2cnc3c(NCc4ccccc4)ncnc32)o1 | inactive
75 | CC(NC(=O)COC(=O)c1ccc2c(c1)OCO2)c1ccccc1 (centres undefined) | inactive

Row | SMILES | Potency
76 | COc1ccc(C(C)(C)C)cc1NC(=O)CCN1C(=O)C2CCCCC2C1=O (centres undefined) | inactive
77 | COc1ccc(S(=O)(=O)N2CCOC23CCN(S(=O)(=O)c2ccc([N+](=O)[O-])cc2)CC3)cc1 | inactive
78 | CC(OC(=O)/C=C/c1ccccc1)C(=O)Nc1ccc(C(N)=O)cc1 (centres undefined) | inactive
79 | COc1cccc(C2CC(c3ccccc3)=NN2S(=O)(=O)c2ccccc2)c1OC (centres undefined) | inactive
80 | COc1ccc(S(=O)(=O)/N=C2\C=C(NS(=O)(=O)c3ccccc3)C(=O)c3ccccc32)cc1 | 23.1 µM (active)
81 | COc1cccc(NC(=S)NCCCN2CCOCC2)c1 | inactive
82 | O=C(NCC1(N2CCCCC2)CCCCC1)c1ccc(NS(=O)(=O)c2ccc(F)cc2)cc1 | inactive
83 | CCOc1ccc(CC(=O)NC2CCN(Cc3ccccc3)CC2)cc1 | inactive
84 | COC(=O)C(C)Sc1nc2c(c(=O)n(C)c(=O)n2C)n1Cc1cccc(C)c1 (centres undefined) | inactive
85 | COc1ccc(NS(=O)(=O)c2cc(NC(=O)/C=C/c3cc(OC)c(OC)c(OC)c3)ccc2N2CCCCC2)cc1 | inactive
86 | O=C(CCc1nc(-c2ccccc2)no1)Nc1cccc(C(=O)NC2CC2)c1 | inactive
87 | COc1cc(/C=C2\CCCc3c2nc2ccccc2c3C(=O)O)cc(Cl)c1O | inactive
88 | COc1ccccc1CNS(=O)(=O)c1cc(C(=O)NCc2ccccn2)c(Cl)cc1Cl | inactive
89 | NCCN1CCN2C(=O)CN(C(=O)c3ccccc3)CC12 (centres undefined) | inactive
90 | CCCC(=O)Nc1cccc(NC(=S)NC(=O)C(C)Oc2ccc(Cl)cc2Cl)c1 (centres undefined) | 20.6 µM (active)
91 | COc1ccc2[nH]c3c(c2c1)CCN1C(=O)C(CC(=O)NCCCN(C)C)C[C@H](C(=O)N2CCOCC2)[C@@]31CCC1CCCC1 (some centres undefined) | inactive
92 | NC(=O)c1sc2nc3c(c(-c4ccccc4)c2c1N)CCC3 | 4.11 µM (active)
93 | CC(C)CCn1cnc2c1c(=O)n(CC(=O)NC(N)=O)c(=O)n2Cc1ccccc1 | inactive
94 | Cc1ccc(CC(=O)N(C)CC(=O)N(CC(C)C)c2c(N)n(CC(C)C)c(=O)[nH]c2=O)cc1C | inactive
95 | Cc1ccc(NC(=O)CN(C)C(=O)c2ccc(Cl)c(S(=O)(=O)NCc3ccco3)c2)cc1 | inactive
96 | CC1C(=O)N(Cc2ccccc2)c2ccccc2N1C(=O)c1ccccc1 (centres undefined) | 25.9 µM (active)
97 | COc1ccc(-c2csc(NC(=O)c3ccc(N4C(=O)CCC4=O)cc3)n2)cc1OC | inactive
98 | COc1cccc(CNC(=O)CCC2CCCN(C(=O)c3ccc(F)c(Cl)c3)C2)c1 (centres undefined) | inactive
99 | CN(C)c1cc[n+](Cc2ccccc2)cc1 | 8.2 µM (active)
